Assay results taken from PubChem BioAssay.
“And” between values parts separate entries of the source, which are not always exact repeats. Identical values can stand only once. Inconclusive results are not listed. The source made the active and inactive calls. Unless noted, the limit is not given here; nearly all actives have AC50 up to about 26 µM.

Tests used:
[1] = viability loss in pontine glioma line – cell-based, SU-DIPG-XVII, MIPE5.0, CellTiter-Glo, qHTS, dose response (AID 1347060); settings: CellTiter-Glo ATP luminescence;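 as to AC50: cells exposed to compound for 48 hours before viability readout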
[2] = viability loss in pontine glioma line – cell-based, SU-DIPG-XIII, MIPE4.0, CellTiter-Glo, qHTS, dose response (AID 1347061; cut-off not given, nearly all actives have AC50 up to about 37 µM;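 also: cells exposed to compound for 48 hours before readout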); settings: CellTiter-Glo ATP luminescence
[3] = viability loss in pontine glioma line – cell-based, JHH-DIPG-1, MIPE4.0, CellTiter-Glo, qHTS, dose response (AID 1347062; cut-off not given, nearly all actives have AC50 up to about 27 µM;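 as to AC50: cells exposed to compound for two days before readout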); settings: JHH-DIPG-1 viability, CellTiter-Glo ATP luminescence
[4] = viability loss in pontine glioma line – cell-based, SU-DIPG-IV, MIPE4.0, CellTiter-Glo, qHTS, dose response (AID 1347063; cut-off not given, nearly all actives have AC50 up to about 30 µM;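 also: compound exposure lasted 48 hours before the viability readout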); settings: CellTiter-Glo ATP luminescence
[5] = growth inhibition of DIPG cells – cell-based, MIPE4.0 library, CellTiter-Glo luminescence, qHTS (AID 1347066; cut-off not given, nearly all actives have AC50 up to about 30 µM;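 also: cells exposed to compound for 48 hours before readout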); settings: SU-DIPG-VI viability, CellTiter-Glo ATP luminescence
[6] = JHH-DIPG-1 glioma cell viability, MIPE5.0 library, CellTiter-Glo luminescence, qHTS (AID 1347067); settings: JHH-DIPG-1 glioma viability, CellTiter-Glo ATP luminescence;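 also: cells exposed to compound for 48 hours before readout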
[7] = growth inhibition of DIPG cells – cell-based, MIPE5.0 library, qHTS (AID 1347068; cut-off not given, nearly all actives have IC50 up to about 30 µM;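 as to IC50: cells exposed to compound for 48 hours before viability readout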); settings: SU-DIPG-XXV viability
[8] = viability loss in pontine glioma line – cell-based, SU-DIPG-XIII, MIPE5.0, CellTiter-Glo, qHTS, dose response (AID 1347064; cut-off not given, nearly all actives have AC50 up to about 23 µM;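 as to AC50: cells exposed to compound for 48 hours before the viability read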); settings: CellTiter-Glo ATP luminescence
[9] = viability loss in pontine glioma line – cell-based, SU-DIPG-XXV, MIPE5.0, CellTiter-Glo, qHTS, dose response (AID 1347065); settings: CellTiter-Glo ATP luminescence;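 also: cells exposed to compound for 48 hours before ATP readout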
[10] = viability loss with induced miR-34 in A549 – imaging, A549 dox-inducible miR-34, nuclei and caspase counts, primary screen (AID 1347080;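 active = compounds whose cell count with miR-34 switched on is under 0.7 times the count with it off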); settings: A549 miR-34 inducible, Hoechst nuclei count, 48 h
[11] = MELAS cybrid and Rieske KO viability enhancers – cell-based, MELAS cybrids, Rieske KO mouse fibroblasts, CellTiter-Glo, primary screen (AID 1508586;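 active = mean z-score across replicates of 1.96 or higher in either the MELAS or the Rieske mutant cell line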;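 also: z relative to plate mean and SD of compound and empty wells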); settings: low glucose
[12] = compounds altering HSF1 focus formation in cells – imaging, Selleck Cancer Library (AID 1347162; in the data active = plate-normalised HSF1 focus index below about 0.46); settings: human cells, HSF1 nuclear foci imaging, at 10 µM; SSMD: measured here: HSF1 foci SSMD mean; cell count: measured here: cell number; plate-normalised HSF1 focus index: stronger effect = lower value
[13] = drug combination growth inhibition, ovarian cancer – cell-based, oncology-focused library, rucaparib conditional, profiling panel (AID 1508598;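 active = normalized viability below 100% at a tested concentration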); settings: patient-derived ovarian cancer cells, CellTiter-Glo viability, 144 h, stronger effect = lower value
[14] = stronger effect = lower value, cell number ratio, induced over uninduced
[15] = measured here: relative caspase fold change +Dox/-Dox
[16] = measured here: total cells with miR-34 induction, stronger effect = lower value
[17] = measured here: total cells without miR-34 induction
[18] = MELAS cybrid survival, CellTiter-Glo 48 h, stronger effect = higher value
[19] = Rieske KO mouse fibroblast survival, CellTiter-Glo 72 h

CCCCCCCCCCCCCCCC(=O)O[C@@H]1[C@@H](O)[C@@H](O)[C@@H]([C@H](NC(=O)[C@@H]2C[C@@H](CCC)CN2C)[C@H](C)Cl)O[C@@H]1SC
inactive: outcome [1] | outcome [2] | outcome [3] | outcome [4] | outcome [5] | outcome [7]
active: AC50 [6] 10.5 µM

Nc1nc2c(c(=O)[nH]1)N(C=O)[C@H](CNc1ccc(C(=O)N[C@@H](CCC(=O)O)C(=O)O)cc1)CN2
inactive: outcome [1] | outcome [2] | outcome [3] | outcome [8] | outcome [9] | outcome [5] | outcome [6] | outcome [7]

C[C@@]1(c2cc(-c3cncnc3)c(F)cc2F)CCSC(N)=N1
active: AC50 [2] 14.8 µM | AC50 [3] 14.8 µM
inactive: outcome [1] | outcome [8] | outcome [9] | outcome [5] | outcome [6] | outcome [7] | fold change [10, 14] 0.883 | z-score [11, 18] -0.425
0.36: z-score [11, 19]
8550: cell count [10, 16]
9680: cell count [10, 17]
1.05: fold change [10, 15]

O=C(Nc1ncc(-c2cc(C(F)F)nn2-c2c(Cl)cccc2Cl)s1)C1CC1
active: AC50 [1] 0.833 µM | AC50 [2] 13.2 µM | AC50 [3] 0.662 µM | AC50 [8] 2.35 µM | AC50 [9] 1.05 µM | AC50 [5] 5.26 µM | AC50 [6] 1.32 µM | IC50 [7] 1.18 µM

O=C(CCCCCCC(=O)Nc1cccnc1)NO
active: AC50 [1] 8.33 µM | AC50 [2] 9.35 µM | AC50 [3] 7.43 µM | AC50 [8] 5.9 µM | AC50 [9] 7.42 µM | AC50 [6] 3.32 µM
7080: cell count [12]
inactive: plate-normalised HSF1 focus index [12] 1.07
1.14: SSMD [12]

CC(C)(N)C(=O)N[C@H](COCc1ccccc1)C(=O)N1CCC2(CC1)CN(S(C)(=O)=O)c1ccccc12
inactive: outcome [1] | outcome [2] | outcome [3] | outcome [8] | outcome [9] | outcome [5] | outcome [6] | outcome [7]

COc1cc2c(Oc3ccc4[nH]c(C)cc4c3F)ncnc2cc1OCCCN1CCCC1
3760: cell count [10, 17]
3660: cell count [10, 16]
1.09: fold change [10, 15]
-0.313: z-score [11, 19]
inactive: fold change [10, 14] 0.973 | z-score [11, 18] -0.469 | viability ([13]; at 0.000305 µM, OCI-C5x cells, with rucaparib 10 µM, 100% = cells with rucaparib alone) 123% | viability ([13]; at 0.000305 µM, OCI-C5x cells, without rucaparib) 103% | viability ([13]; at 0.00122 µM, OCI-C5x cells, with rucaparib 10 µM, 100% = cells with rucaparib alone) 114% | viability ([13]; at 0.00122 µM, OCI-C5x cells, without rucaparib) 112% | viability ([13]; at 0.00122 µM, OCI-P5x cells, with rucaparib 20 µM, 100% = cells with rucaparib alone) 105% | viability ([13]; at 0.00488 µM, OCI-C5x cells, with rucaparib 10 µM, 100% = cells with rucaparib alone) 107% | viability ([13]; at 0.0195 µM, OCI-C5x cells, with rucaparib 10 µM, 100% = cells with rucaparib alone) 123% | viability ([13]; at 0.0781 µM, OCI-C5x cells, with rucaparib 10 µM, 100% = cells with rucaparib alone) 126% | viability ([13]; at 0.0781 µM, OCI-C5x cells, without rucaparib) 101% | viability ([13]; at 0.313 µM, OCI-C5x cells, with rucaparib 10 µM, 100% = cells with rucaparib alone) 116% | viability ([13]; at 1.25 µM, OCI-C5x cells, with rucaparib 10 µM, 100% = cells with rucaparib alone) 123% | viability ([13]; at 1.25 µM, OCI-C5x cells, without rucaparib) 107% | viability ([13]; at 1.25 µM, OCI-P5x cells, with rucaparib 20 µM, 100% = cells with rucaparib alone) 110% | viability ([13]; at 5 µM, OCI-C5x cells, with rucaparib 10 µM, 100% = cells with rucaparib alone) 131% | viability ([13]; at 5 µM, OCI-C5x cells, without rucaparib) 115%
active: AC50 [1] 1.86 µM | AC50 [2] 6.62 µM | AC50 [3] 20.9 µM | AC50 [8] 2.35 µM | AC50 [9] 2.09 µM | AC50 [5] 23.5 µM | AC50 [6] 11.8 µM | IC50 [7] 16.6 µM | viability ([13]; at 0.000305 µM, OCI-P5x cells, with rucaparib 20 µM, 100% = cells with rucaparib alone) 96.3% | viability ([13]; at 0.000305 µM, OCI-P5x cells, without rucaparib) 88.7% | viability ([13]; at 0.00122 µM, OCI-P5x cells, without rucaparib) 94% | viability ([13]; at 0.00488 µM, OCI-C5x cells, without rucaparib) 99.8% | viability ([13]; at 0.00488 µM, OCI-P5x cells, with rucaparib 20 µM, 100% = cells with rucaparib alone) 97.5% | viability ([13]; at 0.00488 µM, OCI-P5x cells, without rucaparib) 91.6% | viability ([13]; at 0.0195 µM, OCI-C5x cells, without rucaparib) 96.3% | viability ([13]; at 0.0195 µM, OCI-P5x cells, with rucaparib 20 µM, 100% = cells with rucaparib alone) 97.8% | viability ([13]; at 0.0195 µM, OCI-P5x cells, without rucaparib) 93.1% | viability ([13]; at 0.0781 µM, OCI-P5x cells, with rucaparib 20 µM, 100% = cells with rucaparib alone) 81.8% | viability ([13]; at 0.0781 µM, OCI-P5x cells, without rucaparib) 92% | viability ([13]; at 0.313 µM, OCI-C5x cells, without rucaparib) 98.1% | viability ([13]; at 0.313 µM, OCI-P5x cells, with rucaparib 20 µM, 100% = cells with rucaparib alone) 91.9% | viability ([13]; at 0.313 µM, OCI-P5x cells, without rucaparib) 94.6% | viability ([13]; at 1.25 µM, OCI-P5x cells, without rucaparib) 86.9% | viability ([13]; at 5 µM, OCI-P5x cells, with rucaparib 20 µM, 100% = cells with rucaparib alone) 76.9% | viability ([13]; at 5 µM, OCI-P5x cells, without rucaparib) 82.8%

CC(=O)OCCN1C(=O)c2c(C)nc3ccc(S(=O)(=O)N4CCOCC4)cc3c2C1=O
inactive: outcome [1] | outcome [2] | outcome [3] | outcome [8] | outcome [9] | outcome [5] | outcome [6] | outcome [7] | plate-normalised HSF1 focus index [12] 1.12
2.02: SSMD [12]
7180: cell count [12]

C[C@@H]1C(=O)OC2[C@H](O)[C@]34[C@H]5C[C@@H](C(C)(C)C)[C@]36[C@@H](OC(=O)[C@@H]6O)O[C@@]4(C(=O)O5)[C@]21O (stereo not given in full)
inactive: outcome [1] | outcome [2] | outcome [3] | outcome [8] | outcome [9] | outcome [5] | outcome [6] | outcome [7]

C[C@H]1[C@H](C)CC[C@]2(C(=O)O)CC[C@]3(C)C(=CC[C@@H]4[C@@]5(C)C[C@@H](O)[C@H](O)[C@@](C)(CO)[C@@H]5CC[C@]43C)[C@H]12
inactive: outcome [1] | outcome [2] | outcome [3] | outcome [8] | outcome [9] | outcome [5] | outcome [7]

COc1ccccc1-c1cccc(-c2c(O)c3cc(C#N)c(Cl)cc3[nH]c2=O)c1
inactive: outcome [1] | outcome [2] | outcome [3] | outcome [8] | outcome [9] | outcome [5] | outcome [6] | outcome [7]

CCc1cccc(CC)c1NC(=O)N1Cc2[nH]nc(NC(=O)c3ccc(N4CCN(C)CC4)cc3)c2C1
0.697: fold change [10, 15]
2350: cell count [10, 17]
inactive: outcome [3] | outcome [5] | fold change [10, 14] 1 | z-score [11, 18] -0.115
active: AC50 [1] 0.934 µM | AC50 [2] 14.8 µM | AC50 [8] 2.09 µM | AC50 [9] 0.661 µM
2360: cell count [10, 16]
-0.878: z-score [11, 19]

O=C(O)CCCc1c[nH]c2ccccc12
0.369 and 0.81: fold change [10, 15]
inactive: outcome [1] | outcome [2] | outcome [3] | outcome [8] | outcome [9] | outcome [5] | outcome [6] | outcome [7] | fold change [10, 14] 0.897 and 0.923 | z-score [11, 18] 0.687 and -0.261
8600 and 8570: cell count [10, 16]
0.218 and 0.556: z-score [11, 19]
9590 and 9280: cell count [10, 17]

C[C@]12CC[C@H](O)CC1=CC[C@@H]1[C@@H]2CC[C@]2(C)C(c3cccnc3)=CC[C@@H]12
1.68: SSMD [12]
inactive: outcome [1] | outcome [2] | outcome [3] | outcome [8] | outcome [9] | outcome [5] | outcome [6] | plate-normalised HSF1 focus index [12] 1.06
7310: cell count [12]
